In PubChem BioAssay (NCI):
Several values for one entry are separate records, joined by “and”; a condition that tells them apart may be missing. Identical values can stand only once. Compounds without any hit were thinned out: in the full panel of roughly 83,000, 20% have a hit.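 Plates (96-well) were seeded with cells, treated with compound at one concentration, and incubated for 48 hours before percent growth was determined.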 A number with no mark means an inactive call. Activity calls are given as the source filed them. The calls were made as follows: active = growth percent below 10; inactive = the rest.

tested on: MDA-MB-468 breast; experiment: NCI-60 one-dose screen, 48 h (100 = growth as untreated, 0 = no growth, -100 = all killed); details: 10 µM unless noted

Row | SMILES | growth
1 | Cc1ccc(NC(=O)CN2CCOCC2)cc1Cl | 99.1%
2 | CCN(Cc1ccc(CN(CC)C(=O)C(Br)Br)cc1)C(=O)C(Br)Br | 17.6%
3 | O=C1CC(c2ccc3c(c2)OCO3)Nc2ccccc21 (stereo not given) | 2.73% (active)
4 | CCOc1ccc(C2N(c3cc(OC)c(OC)c(OC)c3)C(=O)C2(F)F)cc1 (stereo not given) | 34.9%
5 | COc1ccc(/C(=N/O)c2cc(OC)c(OC)c(OC)c2)c(OC)c1N | 27.8%
6 | COc1ccc(NC(=S)NNc2ccc(-c3ccc(OC)c(OC)c3)nn2)cc1 | 109%
7 | CCN(CC)CCCC(C)NCc1ccccc1 (stereo not given) | 112%
8 | O=c1oc2c(C(F)(F)F)cccc2cc1-c1csc(Nc2ccc(OCCF)cc2)n1 | 5.55% (active)
9 | O=C(CCl)N1CCN(C/C=C/c2ccccc2)CC1 | 81%
10 | COc1ccc(Cn2cc3c(c2-c2cc(OC)c(OC)c(OC)c2)CCc2cnoc2-3)cc1 | 4.09% (active)
11 | CC1=C(C)C(=O)C(Nc2ccccc2)=C(Cl)C1=O | -76% (active)
12 | Nc1nc2ccccc2c2c(=O)c3cccc(Cl)c3sc12 | -0.88% (active)
13 | CC(=O)c1ccc(Nc2nc(Cl)nc(Oc3c(Cl)cccc3Cl)n2)cc1 | 93.3%
14 | C1=C(Cc2ccccc2)n2cnc3ncnc(c32)S1 | -11.8% (active)
15 | C#Cc1nc(/C=C/C(=O)c2nccn2C)cs1 | -28.5% (active)
16 | COc1cc(/C=C/C(C)=O)ccc1O | 100% and 111%
17 | CCCCC1(O)CCCCC1 | 94.9%
18 | O=C(O)c1ccc(-n2cc(CNc3ccc(C(F)(F)F)cc3)c(-c3ccccc3)n2)cc1 | 102%
19 | N#C/C(=C\c1ccc2c(c1)OCO2)n1nnc2cc(F)c(F)cc21 | 6.05% (active)
20 | COc1cc2c(cc1OC)C(CC1(O)CCCCC1)N(S(=O)(=O)c1ccc(C)cc1)CC2 (stereo not given) | 44.4% [100 µM]

Row | SMILES | growth
21 | COc1cc(-c2nc3ccccc3[nH]2)ccc1OCC(=O)N=Nc1c(O)[nH]c2ccc(Cl)cc12 | -78.9% (active)
22 | COc1cc(-c2nn(-c3cccc(NC(=O)CCN4CCN(C)CC4)c3)cc2-c2ccncc2)ccc1Cl | 18.2%
23 | Cn1c([N+](=O)[O-])cnc1/C=C1\Oc2cc(Cl)ccc2C1=O | 68.7%
24 | CC(=O)c1c(C)nc2ccccc2c1/C=C/c1cccc(C)c1 | 28.5%
25 | COC(=O)/C=C/c1cc(OC)c2c(c1)[C@@H](C(=O)OC)[C@H](c1ccc(OC)c(OC)c1)O2 | 50.9%
26 | O=C(/C=C/c1ccc[nH]1)c1ccc(-n2ccc(C(F)(F)F)n2)cc1 | 90.3%
27 | COc1ccc2c(c1)OC(N(C(C)=O)C(C)=O)=C(C#N)C2c1ccc(F)cc1 (stereo not given) | -36.1% (active)
28 | FC(F)(F)c1cn(CC2CNC2)c2ncnc(Cl)c12 | 111%
29 | CC(=O)O[C@H]1CC[C@]2(C)[C@H]3CC=C4[C@@H]5[C@H](C)[C@@H](C)CC[C@]5(C(=O)NCCNCCNCCN)CC[C@@]4(C)[C@]3(C)CC[C@H]2C1(C)C | 69.2%
30 | NS(=O)(=O)c1ccc(Nc2nc(O)c(/C=C3\C=Nc4ccccc43)s2)cc1 | 104%
31 | COc1ccc(/C(=C\c2cc(OC)c(OC)c(OC)c2)C(=O)N2CCN(c3ccccc3)CC2)cc1O | 96.8%
32 | O=C(Nc1ccc(Cl)cc1F)c1ccccc1O | 6.26% (active)
33 | Cc1n(Cc2ccc3ccccc3n2)cc[n+]1Cc1ccc2ccccc2c1 | -23.5% (active)
34 | CN1CCC[C@@H]1CCO[C@](C)(c1ccccc1)c1ccc(Cl)cc1 | -10.5% (active)
35 | NC[C@@](O)(c1ccc(Cl)cc1)c1ccc(-c2cn[nH]c2)cc1 | -40.9% (active)
36 | CN(C)c1ccc(C(c2ccc(O)cc2)c2ccc(N(C)C)cc2)cc1 | 1.1% (active)
37 | COc1cccc(C2C(C#N)=C(N)Oc3c2ccc2ccccc32)c1 (stereo not given) | 11.6%
38 | COc1cc2c(=O)n(CCN)c3c4cc5c(cc4ccc3c2cc1OC)OCO5 | -31.7% (active)
39 | Cc1cc(O)c(C(C)C)cc1Cl | 114%
40 | CN(C)CCCNc1nc(-c2cccc(C(Cl)(Cl)Cl)c2)nc(C(Cl)(Cl)Cl)n1 | 114%
